Experimental data as given in PubChem BioAssay AID1159580 (chemical genetic matrix, 2015).
Where “and” joins values, the source holds several entries; their conditions need not be identical. Equal values may be shown once. About 2,000 (36%) of roughly 5,500 compounds were called active. About 18% were inconclusive and are not listed. No stated cut-off is given here; in the data, active means normalized growth mostly below about 0.91 (no sharp cut-off); inconclusive means no clear call, values can overlap the other calls; inactive means mostly above about 0.92. The list shows a part of the results.

Test: chemical genetic growth profiling, strain panel (AID 1159580);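 further: tested at 20 µM; growth read once vehicle control cultures reached saturation at 30 °C; 1 = growth at the plate median or of vehicle wells; lower values mean less growth of the strain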
Conditions: S. cerevisiae deletion strains, growth OD

Measured: normalized growth

C[C@@H]1O[C@@H](OC[C@H]2OC(Oc3c(-c4ccc(OCCO)c(OCCO)c4)oc4cc(OCCO)cc(O)c4c3=O)[C@H](O)[C@@H](O)[C@@H]2O)[C@H](O)[C@H](O)[C@H]1O (stereo not given in full)
inactive: locus YAL013W, strain DEP1, hits give low values 0.994 | locus YAL021C, strain ccr4, hits give low values 0.972 | locus YAL026C, strain drs2, hits give low values 0.973 | locus YAL030W, strain snc1, hits give low values 0.946 | locus YBL061C, strain skt5, hits give low values 0.974 | locus YBR009C, strain hhf1, hits give low values 0.981 | locus YBR021W, strain FUR4, hits give low values 1.02 | locus YBR023C, strain chs3, hits give low values 0.956 | locus YBR171W, strain sec66, hits give low values 0.945 | locus YBR229C, strain ROT2, hits give low values 0.961 | locus YBR231C, strain swc5, hits give low values 0.962 | locus YBR279W, strain paf1, hits give low values 0.967 | locus YCL011C, strain gbp2, hits give low values 0.952 | locus YCL016C, strain dcc1, hits give low values 0.984 | locus YCL029C, strain bik1, hits give low values 1.01 | locus YCL061C, strain MRC1, hits give low values 0.973 | locus YCL069W, strain vba3, hits give low values 0.966 | locus YCR088W, strain abp1, hits give low values 0.969 | locus YDL005C, strain med2, hits give low values 0.963 | locus YDL035C, strain GPR1, hits give low values 0.945 | locus YDL040C, strain nat1, hits give low values 0.972 | locus YDL074C, strain BRE1, hits give low values 1.01 | locus YDL101C, strain DUN1, hits give low values 0.979 | locus YDL185W, strain tfp1, hits give low values 0.973 | locus YDL192W, strain arf1, hits give low values 0.992 | locus YDR001C, strain nth1, hits give low values 0.943 | locus YDR069C, strain doa4, hits give low values 0.931 | locus YDR101C, strain arx1, hits give low values 1.04 | locus YDR137W, strain rgp1, hits give low values 0.938 | locus YDR159W, strain sac3, hits give low values 0.94 | locus YDR162C, strain NBP2, hits give low values 0.985 | locus YDR195W, strain ref2 0.892 | locus YDR297W, strain sur2, hits give low values 0.974 | locus YDR318W, strain mcm21, hits give low values 0.963 | locus YDR334W, strain swr1, hits give low values 0.916 | locus YDR335W, strain msn5, hits give low values 0.958 | locus YDR388W, hits give low values 0.994 | locus YDR392W, strain spt3, hits give low values 1.02 | locus YDR502C, strain sam2, hits give low values 0.995 | locus YEL003W, strain gim4, hits give low values 0.968 | locus YEL037C, strain rad23, hits give low values 0.955 | locus YEL061C, strain CIN8 (second series), hits give low values 0.947 | locus YEL061C, strain CIN8, hits give low values 0.997 | locus YER015W, strain faa2, hits give low values 0.984 | locus YER016W, strain bim1, hits give low values 0.96 | locus YER110C, hits give low values 0.978 | locus YER111C, strain swi4, hits give low values 0.963 | locus YER155C, strain BEM2 (second series), hits give low values 0.974 | locus YER155C, strain BEM2, hits give low values 1 | locus YER167W, strain BCK2, hits give low values 1.01 | locus YFR010W, strain ubp6, hits give low values 0.946 | locus YGL078C, strain dbp3, hits give low values 0.996 | locus YGL086W, strain mad1, hits give low values 1.03 | locus YGL167C, strain pmr1, hits give low values 0.933 | locus YGL173C, strain kem1, hits give low values 0.993 | locus YGL227W, strain vid30, hits give low values 0.938 | locus YGL240W, strain doc1, hits give low values 0.958 | locus YGL248W, strain PDE1, hits give low values 0.965 | locus YGL253W, strain hxk2, hits give low values 0.965 | locus YGR078C, strain PAC10, hits give low values 0.984 | locus YGR135W, strain pre9, hits give low values 0.97 | locus YGR252W, strain gcn5, hits give low values 0.947 | locus YHR013C, strain ard1, hits give low values 0.973 | locus YHR027C, strain rpn1, hits give low values 0.958 | locus YHR030C, strain SLT2, hits give low values 1 and 0.999 | locus YHR079C, strain IRE1 (second series), hits give low values 1 | locus YHR079C, strain IRE1, hits give low values 1.02 | locus YHR094C, strain hxt1, hits give low values 0.969 | locus YHR129C, strain ARP1, hits give low values 0.99 | locus YHR142W, strain chs7, hits give low values 0.958 | locus YHR200W, strain rpn10, hits give low values 0.983 | locus YIL066C, strain RNR3, hits give low values 0.972 | locus YIL073C, strain SPO22, hits give low values 0.969 | locus YIL125W, strain kgd1, hits give low values 0.991 | locus YIR030C, strain dcg1, hits give low values 0.993 | locus YJL092W, strain hpr5, hits give low values 0.967 | locus YJL095W, strain BCK1 (second series), hits give low values 0.967 | locus YJL095W, strain BCK1, hits give low values 0.972 and 1.01 | locus YJL115W, strain asf1, hits give low values 0.948 | locus YJL129C, strain trk1, hits give low values 0.954 | locus YJL134W, strain LCB3, hits give low values 0.99 | locus YJL154C, strain vps35, hits give low values 0.958 | locus YJL164C, strain tpk1, hits give low values 0.995 | locus YJL166W, strain qcr8, hits give low values 0.971 | locus YJL168C, strain set2, hits give low values 0.993 | locus YJL187C, strain SWE1 (second series), hits give low values 0.983 | locus YJR043C, strain POL32, hits give low values 0.972 | locus YJR066W, strain TOR1, hits give low values 0.941 | locus YJR075W, strain HOC1, hits give low values 0.983 | locus YKL009W, strain mrt4, hits give low values 0.978 | locus YKL068W, hits give low values 0.973 | locus YKL085W, strain MDH1 (second series), hits give low values 0.981 | locus YKL085W, strain MDH1, hits give low values 0.981 | locus YKL160W, strain elf1, hits give low values 0.986 | locus YKL190W, strain CNB1, hits give low values 0.992 | locus YKR001C, strain vps1, hits give low values 0.994 | locus YKR026C, strain gcn3, hits give low values 0.946 | locus YKR091W, strain srl3, hits give low values 0.974 | locus YLL001W, strain dnm1, hits give low values 0.963 | locus YLL026W, hits give low values 0.947 | locus YLL041C, strain sdh2, hits give low values 0.959 | locus YLR027C, strain aat2, hits give low values 0.964 | locus YLR039C, strain RIC1, hits give low values 1.07 | locus YLR058C, strain SHM2, hits give low values 0.978 | locus YLR102C, strain apc9, hits give low values 0.986 | locus YLR113W, strain HOG1, hits give low values 1.01 | locus YLR221C, strain rsa3, hits give low values 0.986 | locus YLR258W, strain gsy2, hits give low values 0.971 | locus YLR262C, strain YPT6 (second series), hits give low values 0.961 | locus YLR262C, strain YPT6, hits give low values 1.08 | locus YLR268W, strain sec22, hits give low values 1.03 | locus YLR320W, strain mms22, hits give low values 1.01 | locus YLR330W, strain CHS5, hits give low values 1 | locus YLR342W, strain FKS1 (second series), hits give low values 0.985 | locus YLR342W, strain FKS1, hits give low values 0.974 | locus YLR357W, strain rsc2, hits give low values 0.947 | locus YLR370C, strain arc18, hits give low values 0.954 | locus YLR371W, strain rom2, hits give low values 0.963 | locus YLR384C, strain iki3, hits give low values 0.962 | locus YLR418C, strain cdc73, hits give low values 0.959 | locus YML016C, strain PPZ1, hits give low values 0.996 | locus YML032C, strain rad52, hits give low values 0.952 | locus YML120C, strain ndi1, hits give low values 0.963 | locus YML124C, strain tub3, hits give low values 1.01 | locus YMR058W, strain fet3, hits give low values 0.959 | locus YMR078C, strain ctf18, hits give low values 0.988 | locus YMR125W, strain sto1, hits give low values 0.948 | locus YMR129W, hits give low values 0.972 | locus YMR205C, strain PFK2, hits give low values 0.977 | locus YMR223W, strain ubp8, hits give low values 0.985 | locus YMR231W, strain pep5, hits give low values 0.971 | locus YMR307W, strain GAS1, hits give low values 1.01 | locus YNL067W, strain RPL9B, hits give low values 0.978 | locus YNL071W, strain lat1, hits give low values 0.971 | locus YNL128W, strain TEP1, hits give low values 0.998 | locus YNL183C, strain NPR1, hits give low values 0.936 | locus YNL209W, strain ssb2, hits give low values 0.958 | locus YNL233W, strain BNI4, hits give low values 0.993 | locus YNL248C, strain rpa49, hits give low values 0.973 | locus YNL250W, strain rad50, hits give low values 0.984 | locus YNL271C, strain bni1, hits give low values 0.993 | locus YNL298W, strain CLA4, hits give low values 0.973 | locus YNL307C, strain MCK1, hits give low values 0.988 | locus YNL322C, strain KRE1 (second series), hits give low values 0.949 | locus YNR049C, strain mso1, hits give low values 0.965 | locus YNR052C, strain pop2, hits give low values 0.99 | locus YOL012C, strain htz1 1.9 | locus YOL147C, strain pex11, hits give low values 0.991 | locus YOR001W, strain rrp6, hits give low values 0.962 | locus YOR061W, strain CKA2, hits give low values 0.954 | locus YOR069W, strain VPS5, hits give low values 0.994 | locus YOR070C, strain gyp1, hits give low values 0.977 | locus YOR080W, strain dia2, hits give low values 0.943 | locus YOR083W, strain WHI5, hits give low values 0.987 | locus YOR106W, strain vam3, hits give low values 0.943 | locus YOR136W, strain idh2, hits give low values 0.984 | locus YOR144C, strain elg1, hits give low values 0.986 | locus YOR184W, strain ser1, hits give low values 0.987 | locus YOR231W, strain MKK1, hits give low values 1.03 | locus YOR265W, strain rbl2, hits give low values 0.963 | locus YOR270C, strain vph1, hits give low values 0.94 | locus YOR290C, strain snf2, hits give low values 0.972 | locus YOR316C, strain cot1, hits give low values 0.982 | locus YPL051W, strain arl3, hits give low values 0.956 | locus YPL055C, strain LGE1, hits give low values 0.994 | locus YPL078C, strain atp4, hits give low values 0.952 | locus YPL106C, strain sse1, hits give low values 0.925 | locus YPL240C, strain hsp82, hits give low values 0.972 | locus YPL241C, strain CIN2, hits give low values 1 | locus YPL256C, strain CLN2, hits give low values 1.01 | locus YPR119W, strain clb2, hits give low values 0.996 | locus YPR141C, strain kar3, hits give low values 0.974 | locus YPR163C, strain tif3, hits give low values 0.993 | locus YPR167C, strain met16, hits give low values 0.99 | strain wtn01, hits give low values 1.02
